From PubChem BioAssay (NCATS)
Unmarked numbers belong to inactive results. Records with an inconclusive call do not appear. Activity calls are given as the source filed them. Unless noted, calls follow the shape of the dose curve; as a rule, active = well fitted curve in either direction with a large enough effect (not every such curve was filed as active); inconclusive = small, poorly fitted or top-dose-only effect, or another doubt; inactive = flat fitted curve, though single readings scatter.

Tests used:
[1] = biological target: Lysosomal acid glucosylceramidase (Homo sapiens) (UniProt P04062); experiment: Glucocerebrosidase-p2 (AID 348; in the data active = potency below about 10 µM; also: potency is read from the fitted curve at half-maximal effect); settings: purified GBA, blue fluorogenic substrate, 40 min
Method in brief: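 Compounds titrated from 0.6 nM upwards against 0.2 nM enzyme in pH 5.9 citric acid/KH2PO4, taurocholate, tween-20; blue fluorogenic substrate 80 uM, 40 min room temperature, stopped and read Ex 365/Em 440 for AC50.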

[2] = AP1 Signaling Pathway (AID 357); settings: ME-180 AP-1-bla reporter, EGF-induced, beta-lactamase ratio, 5 h; at 7.69 µM (top of the series) unless noted;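 also: ME-180 reporter cells stimulated with EGF at its EC50 level; % is scaled to controls: 0 for no effect and ±100 for the full control effect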
Method in brief: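 Titration-series screen for positive or negative modulators of EC50 EGF-induced signaling in ME-180 cells carrying an AP-1-driven beta-lactamase reporter. After 5 hours at 37 degrees Celsius, CCF4 460nm/530nm emission ratio gave %Activity; AC50 values derived.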

[3] = biological target: Cytochrome P450 1A2 (Homo sapiens) (UniProt P05177); experiment: p450-cyp1a2 (AID 410; calls by dose curve; also: potency is read from the fitted curve at half-maximal effect;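 as to activity change, negative = inhibition: -100% = full effect of reference inhibitor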)
Method in brief: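 Inhibition was calculated relative to 57 uM furafylline (full inhibition). The reaction used human CYP1A2 at 20nM with Luciferin-ME at its Km, 100uM, driven by an NADPH-regenerating system for 60 min at room temperature.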

[4] = NFAT Signaling Pathway (AID 444); settings: Jurkat NFAT-bla M1, carbachol, beta-lactamase ratio, 5 h; at 7.69 µM (top of the series) unless noted;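 also: carbachol stimulus at about its EC50 of 1 µM final; % is scaled to controls: 0 for no effect and ±100 for the full control effect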
Method in brief: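 Jurkat cells carrying an NFAT-driven β-lactamase reporter and co-transfected muscarinic M1 receptor were treated with compound plus carbachol (1 uM final, an EC50 level) for 5 h at 37 °C. CCF4 loading followed for 1 h at RT; 460/530 nm ratio gave %activity.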

[5] = Stat Signaling Pathway (AID 446); settings: ME-180 SIE beta-lactamase reporter, IL-6 stimulated, 5 h; at 7.69 µM (top of the series) unless noted;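 also: ME-180 cervical cancer cells given 40 pM IL-6 alongside compound; SIE-controlled beta-lactamase reporter measured as 460/530 nm FRET emission ratio; % is scaled to controls: 0 for no effect and ±100 for the full control effect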
Method in brief: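 Screening format detects activators and inhibitors alike: ME-180 SIE-bla cells stimulated at 40 pM IL-6 for 5 hrs with compound, then dual-emission beta-lactamase read at 405 nm excitation.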

[6] = biological target: Glucocorticoid receptor (Homo sapiens) (UniProt P04150); experiment: GR-GFP Redistribution (AID 450;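 active = compounds whose dose series gives a full or clear partial fitted curve of increased nuclear translocation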; also: potency is read from the fitted curve at half-maximal effect); settings: U2OS GR-GFP nuclear translocation, laser cytometry, 2 h
[7] = biological target: Glucocorticoid receptor (Homo sapiens) (UniProt P04150); experiment: GR-EFC Redistribution (AID 451; calls by dose curve; also: potency is read from the fitted curve at half-maximal effect); settings: CHO-K1 GR-EFC translocation, beta-gal luminescence, 2 h
Method in brief: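 CHO-K1 cells stably expressing nuclear-localized β-gal enzyme acceptor and GR fused C-terminally to the enzyme donor fragment; ligand-driven nuclear translocation restores β-gal by complementation. Compounds titrated up to 46 uM final, 2 h at 37 °C; luminescence read.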

[8] = biological target: Mitogen-activated protein kinase 10 (Mus musculus) (UniProt Q61831); experiment: JNK3 AlphaScreen Assay (AID 530);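 also: kinase came from lysate of stimulated human HepG2 cells; signal reports phosphorylation of biotinylated GST-cJun 1-79 at Ser73 with 10 µM ATP; % is scaled to controls: 0 for no effect and ±100 for the full control effect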
Method in brief: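 JNK3 came from HepG2 lysates pre-activated with IL-1beta and TNF-alpha and phosphorylated biotinylated GST-cJun (1-79) at 10 uM ATP, pH 7.6, room temperature. Compounds were titrated. AlphaScreen signal used anti-phospho-cJun (Ser73) antibody.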

Chain of Glucocorticoid receptor (Homo sapiens) (P04150 whole entry, looked up, the tested form may be a part): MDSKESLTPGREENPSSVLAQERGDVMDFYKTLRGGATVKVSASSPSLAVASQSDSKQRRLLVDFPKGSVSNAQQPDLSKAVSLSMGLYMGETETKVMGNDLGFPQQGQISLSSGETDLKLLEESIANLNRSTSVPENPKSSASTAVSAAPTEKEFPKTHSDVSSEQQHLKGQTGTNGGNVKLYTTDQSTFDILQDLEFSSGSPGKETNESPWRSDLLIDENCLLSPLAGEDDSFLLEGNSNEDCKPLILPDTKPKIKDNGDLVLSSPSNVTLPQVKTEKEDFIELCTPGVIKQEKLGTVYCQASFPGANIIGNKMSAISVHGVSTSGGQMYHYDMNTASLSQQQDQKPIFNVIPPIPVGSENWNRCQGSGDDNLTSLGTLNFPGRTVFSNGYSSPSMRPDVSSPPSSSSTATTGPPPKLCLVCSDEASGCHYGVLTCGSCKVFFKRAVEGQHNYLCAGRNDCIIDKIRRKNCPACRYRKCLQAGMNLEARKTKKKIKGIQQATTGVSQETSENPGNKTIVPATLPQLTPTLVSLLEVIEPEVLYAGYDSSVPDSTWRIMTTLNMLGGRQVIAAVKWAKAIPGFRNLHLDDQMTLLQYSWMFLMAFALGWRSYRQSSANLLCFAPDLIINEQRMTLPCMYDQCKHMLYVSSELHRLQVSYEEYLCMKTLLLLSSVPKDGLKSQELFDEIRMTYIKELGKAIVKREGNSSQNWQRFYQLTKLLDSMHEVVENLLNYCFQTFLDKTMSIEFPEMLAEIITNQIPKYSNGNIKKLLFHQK
Chain of Cytochrome P450 1A2 (Homo sapiens) (P05177 whole entry, looked up): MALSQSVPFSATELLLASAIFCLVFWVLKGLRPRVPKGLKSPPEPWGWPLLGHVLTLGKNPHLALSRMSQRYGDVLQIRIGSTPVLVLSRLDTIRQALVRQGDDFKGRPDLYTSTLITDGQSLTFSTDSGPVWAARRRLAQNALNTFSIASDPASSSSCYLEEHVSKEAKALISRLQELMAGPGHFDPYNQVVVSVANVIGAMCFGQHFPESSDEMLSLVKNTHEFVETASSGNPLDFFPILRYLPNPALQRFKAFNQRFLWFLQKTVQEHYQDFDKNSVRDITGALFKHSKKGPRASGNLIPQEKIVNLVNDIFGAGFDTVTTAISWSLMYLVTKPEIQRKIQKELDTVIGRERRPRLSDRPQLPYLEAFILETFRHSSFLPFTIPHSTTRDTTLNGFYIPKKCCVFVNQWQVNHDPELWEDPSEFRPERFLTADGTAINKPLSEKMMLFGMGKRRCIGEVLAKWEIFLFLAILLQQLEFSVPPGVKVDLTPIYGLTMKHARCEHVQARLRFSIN
Chain of Lysosomal acid glucosylceramidase (Homo sapiens) (P04062 whole entry, looked up): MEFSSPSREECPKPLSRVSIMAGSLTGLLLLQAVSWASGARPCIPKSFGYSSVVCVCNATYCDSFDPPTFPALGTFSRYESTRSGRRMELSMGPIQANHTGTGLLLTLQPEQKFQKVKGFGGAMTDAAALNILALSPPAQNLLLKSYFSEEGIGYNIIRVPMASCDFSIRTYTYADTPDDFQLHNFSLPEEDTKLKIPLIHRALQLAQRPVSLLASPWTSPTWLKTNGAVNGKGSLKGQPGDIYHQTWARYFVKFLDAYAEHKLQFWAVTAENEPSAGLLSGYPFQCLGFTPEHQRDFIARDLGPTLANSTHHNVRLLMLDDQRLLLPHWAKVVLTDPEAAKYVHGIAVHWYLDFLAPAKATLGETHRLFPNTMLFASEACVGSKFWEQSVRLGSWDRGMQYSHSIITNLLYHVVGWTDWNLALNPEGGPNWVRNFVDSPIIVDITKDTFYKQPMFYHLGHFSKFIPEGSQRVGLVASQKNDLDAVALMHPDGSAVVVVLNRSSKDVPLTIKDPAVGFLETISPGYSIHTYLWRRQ

Compound | Potency [1] | activity change, negative = inhibition [2] | Potency [3] | activity change, negative = inhibition [4] | activity, negative = inhibition [5] | Potency [6] | Potency [7] | Potency [8]
CC(C)CN=C(N)N=C(N)N | > 11.4 µM | 6.14% | inactive | 11.1% | 1.4% | > 46 µM | > 9.22 µM | –
O=C(O)c1ccccc1/C=N\N=C1c2ccccc2-c2ccccc21 | > 11.4 µM | 20.6% | 0.316 µM (active) | 7.67% | -13.9% | > 46 µM | > 9.22 µM | inactive
